From PubChem BioAssay AID1159580 (chemical genetic matrix, 2015)
Among all 5,500 compounds or so, about 2,000 (36%) were called active. Another 18% or so got no clear call; they are omitted. Rule as the data show it: active = normalized growth mostly below about 0.91 (no sharp cut-off); inconclusive = no clear call, values can overlap the other calls; inactive = mostly above about 0.92. This is one part of the list.

Experiment: chemical genetic growth profiling, strain panel (AID 1159580);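 also: tested at 20 µM; growth read once vehicle control cultures reached saturation at 30 °C; 1 = growth at the plate median or of vehicle wells; lower values mean less growth of the strain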
Conditions: growth OD

Measured: normalized growth

S=c1[nH]c2ccccc2s1
inactive: S. cerevisiae deletion strains, locus YKL009W, strain mrt4, active compounds read low 0.996 | S. cerevisiae deletion strains, locus YKL068W, active compounds read low 1.02 | S. cerevisiae deletion strains, locus YKL085W, strain MDH1 (second series), active compounds read low 1.01 | S. cerevisiae deletion strains, locus YKL085W, strain MDH1, active compounds read low 1.01 | S. cerevisiae deletion strains, locus YKL160W, strain elf1, active compounds read low 1.01 | S. cerevisiae deletion strains, locus YKL190W, strain CNB1, active compounds read low 0.99 | S. cerevisiae deletion strains, locus YKR001C, strain vps1, active compounds read low 0.954 | S. cerevisiae deletion strains, locus YKR026C, strain gcn3, active compounds read low 0.992 | S. cerevisiae deletion strains, locus YKR091W, strain srl3, active compounds read low 0.999 | S. cerevisiae deletion strains, locus YLL001W, strain dnm1, active compounds read low 0.992 | S. cerevisiae deletion strains, locus YLL026W, active compounds read low 0.989 | S. cerevisiae deletion strains, locus YLL041C, strain sdh2, active compounds read low 0.98 | S. cerevisiae deletion strains, locus YLR027C, strain aat2, active compounds read low 0.972 | S. cerevisiae deletion strains, locus YLR039C, strain RIC1, active compounds read low 0.858 | S. cerevisiae deletion strains, locus YLR058C, strain SHM2, active compounds read low 0.962 | S. cerevisiae deletion strains, locus YLR102C, strain apc9, active compounds read low 1.01 | S. cerevisiae deletion strains, locus YLR113W, strain HOG1, active compounds read low 0.919 | S. cerevisiae deletion strains, locus YLR221C, strain rsa3, active compounds read low 0.936 | S. cerevisiae deletion strains, locus YLR258W, strain gsy2, active compounds read low 0.988 | S. cerevisiae deletion strains, locus YLR262C, strain YPT6, active compounds read low 0.921 | S. cerevisiae deletion strains, locus YLR268W, strain sec22, active compounds read low 0.932 | S. cerevisiae deletion strains, locus YLR320W, strain mms22, active compounds read low 0.967 | S. cerevisiae deletion strains, locus YLR330W, strain CHS5, active compounds read low 0.997 | S. cerevisiae deletion strains, locus YLR342W, strain FKS1 (second series), active compounds read low 0.808 | S. cerevisiae deletion strains, locus YLR342W, strain FKS1, active compounds read low 0.972 | S. cerevisiae deletion strains, locus YLR357W, strain rsc2, active compounds read low 0.879 | S. cerevisiae deletion strains, locus YLR370C, strain arc18, active compounds read low 0.971 | S. cerevisiae deletion strains, locus YLR371W, strain rom2, active compounds read low 1.01 | S. cerevisiae deletion strains, locus YLR384C, strain iki3, active compounds read low 0.982 | S. cerevisiae deletion strains, locus YLR418C, strain cdc73, active compounds read low 0.907 | S. cerevisiae deletion strains, locus YML016C, strain PPZ1, active compounds read low 0.973 | S. cerevisiae deletion strains, locus YML032C, strain rad52, active compounds read low 1 | S. cerevisiae deletion strains, locus YML120C, strain ndi1, active compounds read low 1.07 | S. cerevisiae deletion strains, locus YML124C, strain tub3, active compounds read low 1.01 | S. cerevisiae deletion strains, locus YMR058W, strain fet3, active compounds read low 0.947 | S. cerevisiae deletion strains, locus YMR078C, strain ctf18, active compounds read low 1 | S. cerevisiae deletion strains, locus YMR125W, strain sto1, active compounds read low 1.11 | S. cerevisiae deletion strains, locus YMR129W, active compounds read low 0.993 | S. cerevisiae deletion strains, locus YMR205C, strain PFK2, active compounds read low 1.03 | S. cerevisiae deletion strains, locus YMR223W, strain ubp8, active compounds read low 0.95 | S. cerevisiae deletion strains, locus YMR231W, strain pep5, active compounds read low 0.973 | S. cerevisiae deletion strains, locus YMR263W, strain SAP30, active compounds read low 0.994 | S. cerevisiae deletion strains, locus YMR307W, strain GAS1, active compounds read low 0.862 | S. cerevisiae deletion strains, locus YNL067W, strain RPL9B, active compounds read low 0.992 | S. cerevisiae deletion strains, locus YNL071W, strain lat1, active compounds read low 0.929 | S. cerevisiae deletion strains, locus YNL128W, strain TEP1, active compounds read low 1.02 | S. cerevisiae deletion strains, locus YNL153C, strain GIM3, active compounds read low 0.973 | S. cerevisiae deletion strains, locus YNL209W, strain ssb2, active compounds read low 0.984 | S. cerevisiae deletion strains, locus YNL233W, strain BNI4, active compounds read low 0.985 | S. cerevisiae deletion strains, locus YNL248C, strain rpa49, active compounds read low 0.974 | S. cerevisiae deletion strains, locus YNL250W, strain rad50, active compounds read low 1.01 | S. cerevisiae deletion strains, locus YNL271C, strain bni1, active compounds read low 0.99 | S. cerevisiae deletion strains, locus YNL298W, strain CLA4, active compounds read low 1.01 | S. cerevisiae deletion strains, locus YNL307C, strain MCK1, active compounds read low 0.97 | S. cerevisiae deletion strains, locus YNL322C, strain KRE1 (second series), active compounds read low 1.02 | S. cerevisiae deletion strains, locus YNL322C, strain KRE1, active compounds read low 1 | S. cerevisiae deletion strains, locus YNR049C, strain mso1, active compounds read low 0.983 | S. cerevisiae deletion strains, locus YNR052C, strain pop2, active compounds read low 0.984 | S. cerevisiae deletion strains, locus YOL012C, strain htz1 0.93 | S. cerevisiae deletion strains, locus YOL147C, strain pex11, active compounds read low 0.99 | S. cerevisiae deletion strains, locus YOR001W, strain rrp6, active compounds read low 0.943 | S. cerevisiae deletion strains, locus YOR061W, strain CKA2, active compounds read low 0.985 | S. cerevisiae deletion strains, locus YOR069W, strain VPS5, active compounds read low 0.99 | S. cerevisiae deletion strains, locus YOR070C, strain gyp1, active compounds read low 0.97 | S. cerevisiae deletion strains, locus YOR080W, strain dia2, active compounds read low 0.992 | S. cerevisiae deletion strains, locus YOR083W, strain WHI5, active compounds read low 0.997 | S. cerevisiae deletion strains, locus YOR136W, strain idh2, active compounds read low 0.999 | S. cerevisiae deletion strains, locus YOR144C, strain elg1, active compounds read low 1.01 | S. cerevisiae deletion strains, locus YOR184W, strain ser1, active compounds read low 0.88 | S. cerevisiae deletion strains, locus YOR265W, strain rbl2, active compounds read low 0.976 | S. cerevisiae deletion strains, locus YOR270C, strain vph1, active compounds read low 0.834 | S. cerevisiae deletion strains, locus YOR290C, strain snf2, active compounds read low 0.991 | S. cerevisiae deletion strains, locus YOR316C, strain cot1, active compounds read low 1.02 | S. cerevisiae deletion strains, locus YPL055C, strain LGE1, active compounds read low 0.987 | S. cerevisiae deletion strains, locus YPL078C, strain atp4, active compounds read low 1 | S. cerevisiae deletion strains, locus YPL106C, strain sse1, active compounds read low 0.986 | S. cerevisiae deletion strains, locus YPL240C, strain hsp82, active compounds read low 0.986 | S. cerevisiae deletion strains, locus YPL241C, strain CIN2, active compounds read low 0.998 | S. cerevisiae deletion strains, locus YPL256C, strain CLN2, active compounds read low 0.904 | S. cerevisiae deletion strains, locus YPR119W, strain clb2, active compounds read low 1.02 | S. cerevisiae deletion strains, locus YPR141C, strain kar3, active compounds read low 1.01 | S. cerevisiae deletion strains, locus YPR163C, strain tif3, active compounds read low 1 | S. cerevisiae deletion strains, locus YPR167C, strain met16, active compounds read low 1.02 | S. cerevisiae deletion strains, strain wtn01, active compounds read low 0.977 | S. cerevisiae strains, strain wild type, active compounds read low 0.996
active: S. cerevisiae deletion strains, locus YLR262C, strain YPT6 (second series), active compounds read low 0.82 | S. cerevisiae deletion strains, locus YNL183C, strain NPR1, active compounds read low 0.751 | S. cerevisiae deletion strains, locus YOL006C, strain TOP1, active compounds read low 0.417 | S. cerevisiae deletion strains, locus YOR106W, strain vam3, active compounds read low 0.865 | S. cerevisiae deletion strains, locus YOR231W, strain MKK1, active compounds read low 0.798 | S. cerevisiae deletion strains, locus YPL051W, strain arl3, active compounds read low 0.904
